Sm TGR block = inhibitors of Schistosoma mansoni thioredoxin glutathione reductase; purified TGR, DTNB reduction, TNB absorbance 405 nm; Potency, µM (series often up to 114 µM), most hits filed as inhibitors; actives 3% (n = 360,000); AID 485364; note: nearly all actives have a fitted effect of over 60% in size
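TGR 20 nM + NADPH 100 uM (dispensed conc.), cpd preinc 15 min RT; start with NADPH (500 uM addition) then DTNB (15 mM addition). Kinetic TNB absorbance, 405 nm filter. Four-parameter Hill fit across titration.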
Giardia FBPA inh = Giardia lamblia aldolase inhibition. A8B2U2. Potency, µM (highest dose often 59.6 µM), actives largely listed as inhibitors. AID 2451. actives 0.71% (n = 290,000). purified Giardia FBPA; note: nearly all actives have a fitted effect of over 55% in size
Target sequence (A8B2U2 whole entry, looked up): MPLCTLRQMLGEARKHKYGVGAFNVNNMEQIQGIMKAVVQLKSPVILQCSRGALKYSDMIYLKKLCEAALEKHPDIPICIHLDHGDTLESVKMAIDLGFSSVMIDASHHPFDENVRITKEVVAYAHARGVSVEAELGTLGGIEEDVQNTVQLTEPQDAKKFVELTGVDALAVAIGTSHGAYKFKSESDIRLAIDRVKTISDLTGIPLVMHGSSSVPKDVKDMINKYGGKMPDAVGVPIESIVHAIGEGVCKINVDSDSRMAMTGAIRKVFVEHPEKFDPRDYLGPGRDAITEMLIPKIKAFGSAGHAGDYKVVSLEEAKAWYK
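Giardia FBPA (40 nM reagent) was preincubated 10 min at RT with compound (up to 57.5 uM final), then substrate plus GAPDH/TPI/NAD/arsenate coupling system with diaphorase/resazurin was added; resorufin fluorescence (525/598 nm) was read after 20 min.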
Shiga inhibitor = Shiga toxin inhibition; Vero cells, Shiga toxin protein synthesis inhibition reporter; AID 2315; inhibition, % at 38.7 µM; actives 9.2% (n = 290,000); in the data active = inhibition mostly above about 28%, no sharp cut-off; inactive = mostly below about 43%
LmPK inhibitor = blocks Leishmania mexicana pyruvate kinase activity; actives 0.37% (n = 290,000); Q27686; purified LmPK, Kinase-Glo ATP luminescence, 1 h; Potency, µM (top dose mostly 57.5 µM), usual class: inhibitors; AID 1721
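Purified LmPK (0.1 nM) with 0.5 mM PEP and 0.1 mM ADP in imidazole buffer pH 7.2 with MgCl2/KCl, 1 h at room temperature. ATP formed was read by luciferase luminescence and normalized to no-enzyme and uninhibited controls.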
TbPYK inhibitor = blocks Trypanosoma brucei pyruvate kinase; AID 624173; actives 0.12% (n = 410,000); TbPYK enzyme, Kinase-Glo Plus ATP luminescence, 45 min; Q57TT1; Potency, µM (titrated, usually from 76.8 µM), actives largely listed as inhibitors; note: nearly all actives have a fitted effect of over 50% in size
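Glycolytic pyruvate kinase of T. brucei was incubated with substrate, test compound and 130 uM ADP for 45 minutes at room temperature. Luminescent Kinase-Glo Plus signal was measured after 10 minutes.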
CHX counter = counter-screen hit for Shiga toxin inhibitors, cycloheximide; cell reporter, cycloheximide protein synthesis inhibition counterscreen; max response, %; actives 12% (n = 300,000); AID 2314; in the data active = max response mostly above about 13%, no sharp cut-off; inactive = mostly below about 14%; note: read at 38.3 µM for the half of the compounds with a filed dose
Each line names hits and unclear results; the compound was inactive in the other large screens. The entries come from a sample that favours hits as a whole. Unless noted, calls come from the whole dose curve; as a rule, active = well fitted curve in the direction sought with a large enough effect; inconclusive = small, poorly fitted or top-dose-only effect, or another doubt; inactive = no such curve, though single readings can be large; an effect the other way counts as inactive or inconclusive.

CS(=O)(=O)N1N=C(c2cccs2)CC1c1ccccc1F (centres undefined)	none
CC(=O)Nc1cccc(NC(=O)Cc2csc(COc3cccc(C)c3)n2)c1	none (no result: Giardia FBPA inh, Shiga inhibitor, LmPK inhibitor, CHX counter)
CC(=O)Oc1c2c(c(CC=C(C)C)c3c1C(=O)C1=CC4CC5C(C)(C)OC(C/C=C(\C)C(=O)O)(C4=O)[C@]15O3)OC(C)(CCC=C(C)C)C=C2 (some centres undefined)	none (no result: Sm TGR block, Shiga inhibitor, LmPK inhibitor, TbPYK inhibitor, CHX counter)
CC(CC(=O)O)CC(=O)Nc1ccc(Br)cc1 (centres undefined)	none
CCOC(=O)C1=C(c2ccccc2)OC(N)=C(C#N)C1c1cccnc1 (centres undefined)	none
O=C(Nc1ccccc1)N1CC=C(c2ccc(F)cc2)CC1	Giardia FBPA inh inconclusive, Shiga inhibitor 95, CHX counter 52
COc1ccccc1-n1cnc2cc(C(=O)NCc3ccco3)ccc21	Sm TGR block 40µM
CCOc1ccc(NC(=S)NCCCc2ccccc2)cc1	none
Cc1cc(O)c(C(c2ccccc2)N2CCCCC2)c(=O)n1Cc1ccco1 (centres undefined)	Sm TGR block 10µM (no result: Giardia FBPA inh, Shiga inhibitor, LmPK inhibitor, CHX counter)
O=[N+]([O-])c1ccc(Nc2ccc(F)cc2)nc1	Shiga inhibitor 32, CHX counter 15
O=C(NC(=S)Nc1ccc2c(c1)OCCO2)c1cccc(Br)c1	Sm TGR block inconclusive, Shiga inhibitor 74, CHX counter 74
CC(C)CO/N=C1/[C@H]2O[C@@H]2[C@@H](O)[C@H]2[C@H]1CCn1c(=O)n(C)c(=O)n12	none (no result: Sm TGR block, Shiga inhibitor, LmPK inhibitor, TbPYK inhibitor, CHX counter)
O=[N+]([O-])c1cc(-c2ccc(/C=N/n3cnnc3)o2)ccc1Cl	none
Cc1ccc(CNC(=O)CS(=O)Cc2nc(-c3cccs3)oc2C)cc1 (centres undefined)	Sm TGR block 25µM
CCCc1cc(C(=O)Nc2cccc([N+](=O)[O-])c2)cs1	Shiga inhibitor 104, CHX counter 65
Cc1ccccc1C(=O)Nc1ccc(NC(=O)c2cccs2)cc1	none (no result: Giardia FBPA inh, Shiga inhibitor, LmPK inhibitor, CHX counter)
CCCCC(=O)N/N=C(\C)CC(=O)Nc1ccccc1Br	none
O=c1ccc2ccc(OCCOc3cccc(Cl)c3)cc2o1	Shiga inhibitor 66, CHX counter 24 (no result: Giardia FBPA inh)
Cn1cc(O)nc1NC(=O)Nc1cccc(Cl)c1	none (no result: Sm TGR block, Giardia FBPA inh, Shiga inhibitor, LmPK inhibitor, CHX counter)
COc1ccc(OC)c(CC(C)N)c1 (centres undefined)	none (no result: Sm TGR block, Giardia FBPA inh, Shiga inhibitor, LmPK inhibitor, CHX counter)
COc1cc(/C=N\NC(=O)c2ccc(Cl)cc2)ccc1Oc1ccc([N+](=O)[O-])cn1	none
O=C1O[C@@H]([C@@H](O)CO)[C@@H](O)[C@H]1O	none (no result: Sm TGR block, Shiga inhibitor, LmPK inhibitor, CHX counter)
COCCN1C(=O)C(=O)/C(=C(/O)c2cccc(OC)c2)C1c1ccco1 (centres undefined)	none
O=C(NCCN1C(=O)S/C(=C\c2cccs2)C1=O)c1ccco1	CHX counter 46
COc1ccccc1CNc1ccnc(-c2cccc(NS(C)(=O)=O)c2)n1	none (no result: Sm TGR block, Shiga inhibitor, LmPK inhibitor, TbPYK inhibitor, CHX counter)
CCCCOC(=O)Nc1ccc(C(C)C)cc1	Shiga inhibitor 86, CHX counter 40
Cc1ccccc1OCC(=O)N1CCCc2ccccc21	Shiga inhibitor active, CHX counter 33.4
CCOC(=O)C(=CNc1ccc(Cl)cn1)C(=O)OCC	none
CCCNC(=O)CCC(=O)N1Cc2cccc(OC)c2Oc2ncccc21	none (no result: Giardia FBPA inh, Shiga inhibitor, LmPK inhibitor, CHX counter)
O=C(Nc1ccc(N2CCN(Cc3ccccc3)CC2)cc1)c1ccco1	Shiga inhibitor 65, CHX counter 13 (no result: Giardia FBPA inh)
C/C(=N\NC(=O)CC(C)C)c1ccc(N2CCCCC2)cc1	Shiga inhibitor 71, CHX counter 26
CC(=O)Nc1nc(C)c(-c2csc(Nc3ccc(O)cc3)n2)s1	CHX counter 15
CCOc1ccc2ccc(OCC)c(/C=N/n3cnnc3)c2c1	CHX counter 9.4
CCCNC(=O)Cn1nc(-c2ccc(C)c(C)c2)c2cnc3ccc(F)cc3c21	none (no result: Giardia FBPA inh, Shiga inhibitor, LmPK inhibitor, CHX counter)
Nc1nc(CSCCO)nc(Nc2ccc(F)cc2)n1	CHX counter 25.2
CC(C)C(=O)Nc1cccc(NC(=O)c2cccc(F)c2)c1	none
COc1ccc(NC(C)=[N+](C)CCNS(=O)(=O)c2ccc(Cl)cc2)cc1Cl	CHX counter 16
CCOC(=O)c1ccccc1NC(=O)N1CCN2CCCCC2C1 (centres undefined)	none (no result: Giardia FBPA inh, Shiga inhibitor, LmPK inhibitor, CHX counter)
CCc1ccccc1N(C)S(=O)(=O)c1ccc2c(c1)C(C)(C)C(=O)N2C	none (no result: Giardia FBPA inh, Shiga inhibitor, LmPK inhibitor, CHX counter)
